Legend:
Test in all cases: DAPPL (digital affinity profiling via proximity ligation, sequencing); 10 mM Tris-HCl pH 7.5, 50 mM NaCl, 1 mM DTT, 4% glycerol, room temperature, 30 min; GST-TFs on glutathione beads, 16-mer random dsDNA library, 0.1% formaldehyde crosslink after washing; high values mean tight binding
[1] = molecular target: T1, FLI1 (Homo sapiens, UniProt Q01543 1-452); conditions: protein: recombinant; tags: N-terminal GST; dsDNA, one strand shown
T1 sequence: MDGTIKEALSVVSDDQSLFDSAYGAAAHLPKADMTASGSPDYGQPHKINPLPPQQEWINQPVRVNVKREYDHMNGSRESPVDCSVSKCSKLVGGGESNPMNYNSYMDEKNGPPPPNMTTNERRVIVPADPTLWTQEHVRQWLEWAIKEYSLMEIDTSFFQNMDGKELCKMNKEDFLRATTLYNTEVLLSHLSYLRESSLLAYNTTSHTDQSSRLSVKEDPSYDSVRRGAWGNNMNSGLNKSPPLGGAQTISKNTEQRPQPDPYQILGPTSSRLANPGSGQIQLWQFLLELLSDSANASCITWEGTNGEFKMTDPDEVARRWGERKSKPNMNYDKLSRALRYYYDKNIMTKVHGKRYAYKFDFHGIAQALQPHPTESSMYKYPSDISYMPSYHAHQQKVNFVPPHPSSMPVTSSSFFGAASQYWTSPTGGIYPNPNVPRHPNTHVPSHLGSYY
Outline: (§1)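 The binding signal reported is, for every hexamer, its read frequency for a factor over its read frequency for the tag-only sample. Reads came from pools of yeast-expressed, GST-fused human transcription factors on glutathione beads, barcoded with DNA and mixed with that sample, which were incubated with 200 nmole of a random double-stranded 16-mer DNA library in Tris/NaCl/DTT/glycerol buffer at room temperature for 30 min. After washing, the pools were crosslinked with 0.1% formaldehyde, proximity-ligated with BsaI/T4 ligase for 1 h at 37 °C, PCR-amplified and sequenced on an Illumina NextSeq500.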

[2] = molecular target: T2, ELK1 (Homo sapiens, UniProt P19419 1-428); conditions: protein: recombinant; tags: N-terminal GST; dsDNA, one strand shown
T2 sequence: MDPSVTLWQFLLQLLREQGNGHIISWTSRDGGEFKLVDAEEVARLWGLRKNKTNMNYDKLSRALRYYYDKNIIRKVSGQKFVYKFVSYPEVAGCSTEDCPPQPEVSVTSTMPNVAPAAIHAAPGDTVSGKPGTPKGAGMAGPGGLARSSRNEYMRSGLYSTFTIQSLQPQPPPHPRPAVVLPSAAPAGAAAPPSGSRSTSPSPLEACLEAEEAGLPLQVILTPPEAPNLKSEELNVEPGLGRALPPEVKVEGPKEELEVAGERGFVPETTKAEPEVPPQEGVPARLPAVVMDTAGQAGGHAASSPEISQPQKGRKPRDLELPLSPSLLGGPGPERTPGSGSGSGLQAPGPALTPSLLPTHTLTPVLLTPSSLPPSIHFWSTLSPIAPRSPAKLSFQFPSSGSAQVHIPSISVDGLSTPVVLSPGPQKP
Outline: as §1

[3] = molecular target: T3, GABPA (Homo sapiens, UniProt Q06546 1-454); conditions: protein: recombinant; tags: N-terminal GST; dsDNA, one strand shown
T3 sequence: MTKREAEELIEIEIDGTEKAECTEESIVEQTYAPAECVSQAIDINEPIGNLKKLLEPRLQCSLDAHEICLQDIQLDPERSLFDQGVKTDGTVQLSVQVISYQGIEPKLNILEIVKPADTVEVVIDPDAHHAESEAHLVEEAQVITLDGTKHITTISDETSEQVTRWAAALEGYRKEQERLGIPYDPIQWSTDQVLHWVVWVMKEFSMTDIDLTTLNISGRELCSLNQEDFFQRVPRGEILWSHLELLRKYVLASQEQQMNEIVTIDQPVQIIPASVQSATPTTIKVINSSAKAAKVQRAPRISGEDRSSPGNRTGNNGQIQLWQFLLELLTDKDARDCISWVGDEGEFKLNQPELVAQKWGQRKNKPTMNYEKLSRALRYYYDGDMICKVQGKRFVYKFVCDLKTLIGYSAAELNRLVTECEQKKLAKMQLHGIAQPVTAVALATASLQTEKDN
Outline: as §1

[4] = molecular target: T4, ERG (Homo sapiens, UniProt P11308 1-479); conditions: protein: recombinant; tags: N-terminal GST; dsDNA, one strand shown
T4 sequence: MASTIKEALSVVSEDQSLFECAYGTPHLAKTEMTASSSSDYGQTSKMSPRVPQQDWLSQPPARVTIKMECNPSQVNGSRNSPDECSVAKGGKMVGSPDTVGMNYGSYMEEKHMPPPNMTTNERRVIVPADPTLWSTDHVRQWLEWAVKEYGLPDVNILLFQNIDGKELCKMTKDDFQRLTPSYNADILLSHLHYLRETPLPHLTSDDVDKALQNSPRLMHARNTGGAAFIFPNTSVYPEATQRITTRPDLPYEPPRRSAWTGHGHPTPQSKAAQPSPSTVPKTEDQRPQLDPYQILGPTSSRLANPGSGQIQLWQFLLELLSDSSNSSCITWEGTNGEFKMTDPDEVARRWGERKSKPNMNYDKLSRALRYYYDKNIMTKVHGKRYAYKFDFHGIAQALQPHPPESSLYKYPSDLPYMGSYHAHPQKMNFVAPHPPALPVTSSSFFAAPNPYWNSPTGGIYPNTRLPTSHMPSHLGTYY
Outline: as §1

[5] = molecular target: ELF1 (Homo sapiens, UniProt P32519 1-619); conditions: protein: recombinant; tags: N-terminal GST; dsDNA, one strand shown
Sequence of ELF1 (P32519 whole entry): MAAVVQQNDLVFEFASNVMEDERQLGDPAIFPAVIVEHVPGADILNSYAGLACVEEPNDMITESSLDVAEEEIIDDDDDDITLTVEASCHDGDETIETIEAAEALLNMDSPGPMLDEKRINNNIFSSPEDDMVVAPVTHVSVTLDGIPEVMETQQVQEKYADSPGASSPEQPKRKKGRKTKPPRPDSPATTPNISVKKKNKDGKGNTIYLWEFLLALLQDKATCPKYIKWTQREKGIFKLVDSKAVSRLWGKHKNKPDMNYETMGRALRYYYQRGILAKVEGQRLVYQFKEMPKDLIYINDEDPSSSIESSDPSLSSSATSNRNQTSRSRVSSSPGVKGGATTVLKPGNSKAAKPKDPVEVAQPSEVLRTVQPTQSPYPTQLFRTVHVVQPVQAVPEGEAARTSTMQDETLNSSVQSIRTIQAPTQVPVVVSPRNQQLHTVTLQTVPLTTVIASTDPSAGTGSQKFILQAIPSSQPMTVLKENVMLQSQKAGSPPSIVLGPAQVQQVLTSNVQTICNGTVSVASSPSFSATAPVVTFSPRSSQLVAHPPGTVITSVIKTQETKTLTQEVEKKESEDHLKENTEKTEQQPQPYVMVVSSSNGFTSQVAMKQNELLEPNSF
Outline: as §1

[6] = molecular target: T5, EHF (Homo sapiens, UniProt Q9NZC4 1-300); conditions: protein: recombinant; tags: N-terminal GST; dsDNA, one strand shown
T5 sequence: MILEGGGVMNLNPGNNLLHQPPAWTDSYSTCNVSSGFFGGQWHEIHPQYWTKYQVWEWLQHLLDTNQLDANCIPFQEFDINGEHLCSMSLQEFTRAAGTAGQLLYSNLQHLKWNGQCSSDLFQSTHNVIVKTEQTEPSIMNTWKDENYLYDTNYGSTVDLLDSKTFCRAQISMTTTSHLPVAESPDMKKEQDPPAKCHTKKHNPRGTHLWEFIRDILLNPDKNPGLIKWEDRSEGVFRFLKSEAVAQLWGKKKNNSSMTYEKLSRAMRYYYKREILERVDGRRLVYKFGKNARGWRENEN
Outline: as §1

[7] = molecular target: SPI1 (Homo sapiens, UniProt P17947 1-270); conditions: protein: recombinant; tags: N-terminal GST; dsDNA, one strand shown
Outline: as §1

[8] = molecular target: SPIB (Homo sapiens, UniProt Q01892 1-262); conditions: protein: recombinant; tags: N-terminal GST; dsDNA, one strand shown
Sequence of SPIB (Q01892 whole entry): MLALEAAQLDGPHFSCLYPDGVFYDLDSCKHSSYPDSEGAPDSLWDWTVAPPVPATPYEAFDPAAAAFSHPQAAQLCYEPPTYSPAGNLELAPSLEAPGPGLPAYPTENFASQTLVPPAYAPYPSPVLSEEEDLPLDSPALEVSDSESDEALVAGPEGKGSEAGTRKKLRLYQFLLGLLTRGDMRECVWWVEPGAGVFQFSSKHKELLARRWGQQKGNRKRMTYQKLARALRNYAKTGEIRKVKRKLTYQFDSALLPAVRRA
Outline: as §1

[9] = molecular target: T6, ELK3 (Homo sapiens, UniProt P41970 1-407); conditions: protein: recombinant; tags: N-terminal GST; dsDNA, one strand shown
T6 sequence: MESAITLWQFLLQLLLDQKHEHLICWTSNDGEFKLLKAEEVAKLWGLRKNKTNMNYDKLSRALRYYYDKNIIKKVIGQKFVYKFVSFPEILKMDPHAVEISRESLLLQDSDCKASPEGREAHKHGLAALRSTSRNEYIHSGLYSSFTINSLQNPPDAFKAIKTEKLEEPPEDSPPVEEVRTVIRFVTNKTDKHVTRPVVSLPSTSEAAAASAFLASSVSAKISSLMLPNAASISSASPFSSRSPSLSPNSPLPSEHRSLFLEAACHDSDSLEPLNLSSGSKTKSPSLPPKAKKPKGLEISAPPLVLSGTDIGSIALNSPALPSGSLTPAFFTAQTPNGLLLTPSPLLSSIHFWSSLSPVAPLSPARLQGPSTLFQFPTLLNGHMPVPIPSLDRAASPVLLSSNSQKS
Outline: as §1

[10] = molecular target: T7, FEV (Homo sapiens, UniProt Q99581 1-238); conditions: protein: recombinant; tags: N-terminal GST; dsDNA, one strand shown
T7 sequence: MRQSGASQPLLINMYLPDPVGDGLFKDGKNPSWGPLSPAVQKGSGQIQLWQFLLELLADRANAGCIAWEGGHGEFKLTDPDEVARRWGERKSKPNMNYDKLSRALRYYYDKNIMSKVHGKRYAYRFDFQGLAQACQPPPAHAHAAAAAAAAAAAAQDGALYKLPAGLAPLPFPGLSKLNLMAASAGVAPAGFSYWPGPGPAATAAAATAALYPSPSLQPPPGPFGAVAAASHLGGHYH
Outline: as §1

[11] = molecular target: ETV5 (Homo sapiens, UniProt P41161 1-510); conditions: protein: recombinant; tags: N-terminal GST; dsDNA, one strand shown
Sequence of ETV5 (P41161 whole entry): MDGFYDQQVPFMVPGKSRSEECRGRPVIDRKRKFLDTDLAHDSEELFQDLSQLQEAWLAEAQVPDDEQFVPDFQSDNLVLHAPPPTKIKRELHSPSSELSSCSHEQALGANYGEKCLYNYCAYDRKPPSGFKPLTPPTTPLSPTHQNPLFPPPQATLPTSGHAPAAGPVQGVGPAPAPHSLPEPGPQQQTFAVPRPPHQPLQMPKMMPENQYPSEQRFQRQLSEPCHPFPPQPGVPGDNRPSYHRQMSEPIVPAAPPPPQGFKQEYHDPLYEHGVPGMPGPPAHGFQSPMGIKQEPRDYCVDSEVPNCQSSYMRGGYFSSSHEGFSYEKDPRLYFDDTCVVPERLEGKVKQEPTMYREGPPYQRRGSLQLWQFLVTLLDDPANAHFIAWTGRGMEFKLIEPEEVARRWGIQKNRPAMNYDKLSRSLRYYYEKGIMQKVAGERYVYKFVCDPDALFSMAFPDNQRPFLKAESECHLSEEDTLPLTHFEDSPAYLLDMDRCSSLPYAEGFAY
Outline: as §1

[12] = molecular target: HSF1 (Homo sapiens, UniProt Q00613 1-529); conditions: protein: recombinant; tags: N-terminal GST; chain copies: 3; dsDNA, one strand shown
Sequence of HSF1 (Q00613 whole entry): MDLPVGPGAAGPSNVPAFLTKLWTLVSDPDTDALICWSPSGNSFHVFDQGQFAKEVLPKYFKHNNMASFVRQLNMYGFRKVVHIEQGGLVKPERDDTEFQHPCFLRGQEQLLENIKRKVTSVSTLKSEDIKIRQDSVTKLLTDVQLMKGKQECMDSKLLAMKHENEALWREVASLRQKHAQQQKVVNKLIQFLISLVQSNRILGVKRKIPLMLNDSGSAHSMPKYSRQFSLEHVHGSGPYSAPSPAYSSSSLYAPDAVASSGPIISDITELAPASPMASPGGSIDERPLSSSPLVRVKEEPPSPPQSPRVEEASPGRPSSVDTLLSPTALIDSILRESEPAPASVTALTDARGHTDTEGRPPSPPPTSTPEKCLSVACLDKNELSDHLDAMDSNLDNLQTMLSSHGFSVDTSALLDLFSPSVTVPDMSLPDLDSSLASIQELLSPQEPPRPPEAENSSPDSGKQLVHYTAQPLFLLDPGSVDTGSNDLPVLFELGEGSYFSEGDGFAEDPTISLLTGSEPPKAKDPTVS
Outline: as §1

[13] = molecular target: T8, SPIC (Homo sapiens, UniProt Q8N5J4 1-248); conditions: protein: recombinant; tags: N-terminal GST; dsDNA, one strand shown
T8 sequence: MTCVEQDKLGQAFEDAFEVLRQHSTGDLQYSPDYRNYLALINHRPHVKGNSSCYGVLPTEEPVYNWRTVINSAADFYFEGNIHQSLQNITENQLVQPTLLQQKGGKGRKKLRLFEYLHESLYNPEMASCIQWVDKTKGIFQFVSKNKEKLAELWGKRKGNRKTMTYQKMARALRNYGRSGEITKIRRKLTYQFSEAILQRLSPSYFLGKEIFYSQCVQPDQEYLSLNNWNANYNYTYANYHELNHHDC
Outline: as §1

[14] = molecular target: ELF4 (Homo sapiens, UniProt Q99607 1-663); conditions: protein: recombinant; tags: N-terminal GST; dsDNA, one strand shown
Sequence of ELF4 (Q99607 whole entry): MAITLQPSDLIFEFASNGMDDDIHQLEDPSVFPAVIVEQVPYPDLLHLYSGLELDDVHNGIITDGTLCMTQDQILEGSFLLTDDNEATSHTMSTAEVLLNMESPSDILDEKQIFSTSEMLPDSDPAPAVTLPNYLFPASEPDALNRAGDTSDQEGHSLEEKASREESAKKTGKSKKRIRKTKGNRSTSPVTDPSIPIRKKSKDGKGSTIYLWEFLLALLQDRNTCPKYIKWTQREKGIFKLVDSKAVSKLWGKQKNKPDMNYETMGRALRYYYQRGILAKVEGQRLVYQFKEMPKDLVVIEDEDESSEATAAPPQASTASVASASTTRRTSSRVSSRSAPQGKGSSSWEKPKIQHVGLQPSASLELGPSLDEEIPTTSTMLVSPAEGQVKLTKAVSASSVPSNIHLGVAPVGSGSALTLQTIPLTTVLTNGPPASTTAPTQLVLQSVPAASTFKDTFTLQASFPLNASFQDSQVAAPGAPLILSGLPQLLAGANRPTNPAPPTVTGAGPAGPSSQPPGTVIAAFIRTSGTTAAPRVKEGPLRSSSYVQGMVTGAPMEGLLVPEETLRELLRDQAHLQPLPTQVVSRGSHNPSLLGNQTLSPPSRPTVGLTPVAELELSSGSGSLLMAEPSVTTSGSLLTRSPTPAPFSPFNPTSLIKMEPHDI
Outline: as §1

[15] = molecular target: T9, ELK4 (Homo sapiens, UniProt P28324-2 1-405); conditions: protein: recombinant; tags: N-terminal GST; dsDNA, one strand shown
T9 sequence: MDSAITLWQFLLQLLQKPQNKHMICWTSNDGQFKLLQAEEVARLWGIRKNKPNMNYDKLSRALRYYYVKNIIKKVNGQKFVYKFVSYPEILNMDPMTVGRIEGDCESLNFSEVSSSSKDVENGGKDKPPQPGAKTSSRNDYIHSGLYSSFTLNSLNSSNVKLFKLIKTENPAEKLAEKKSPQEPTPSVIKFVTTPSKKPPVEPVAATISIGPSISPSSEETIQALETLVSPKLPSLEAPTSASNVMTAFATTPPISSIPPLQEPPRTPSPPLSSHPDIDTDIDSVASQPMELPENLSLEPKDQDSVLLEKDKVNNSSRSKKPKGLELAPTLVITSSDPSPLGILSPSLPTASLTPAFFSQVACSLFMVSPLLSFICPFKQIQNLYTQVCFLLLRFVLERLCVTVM
Outline: as §1

[16] = molecular target: T10, ETV2 (Homo sapiens, UniProt O00321 1-342); conditions: protein: recombinant; tags: N-terminal GST; dsDNA, one strand shown
T10 sequence: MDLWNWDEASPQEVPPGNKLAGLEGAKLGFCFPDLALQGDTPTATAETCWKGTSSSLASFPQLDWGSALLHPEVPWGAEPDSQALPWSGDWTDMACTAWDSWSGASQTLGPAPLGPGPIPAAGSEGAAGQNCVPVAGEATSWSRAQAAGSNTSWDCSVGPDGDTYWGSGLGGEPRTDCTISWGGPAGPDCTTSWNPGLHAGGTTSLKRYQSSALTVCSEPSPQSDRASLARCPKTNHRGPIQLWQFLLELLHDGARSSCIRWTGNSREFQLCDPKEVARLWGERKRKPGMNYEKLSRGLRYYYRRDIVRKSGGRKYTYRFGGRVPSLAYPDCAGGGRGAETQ
Outline: as §1

[17] = molecular target: T11, ELF3 (Homo sapiens, UniProt P78545 1-371); conditions: protein: recombinant; tags: N-terminal GST; dsDNA, one strand shown
T11 sequence: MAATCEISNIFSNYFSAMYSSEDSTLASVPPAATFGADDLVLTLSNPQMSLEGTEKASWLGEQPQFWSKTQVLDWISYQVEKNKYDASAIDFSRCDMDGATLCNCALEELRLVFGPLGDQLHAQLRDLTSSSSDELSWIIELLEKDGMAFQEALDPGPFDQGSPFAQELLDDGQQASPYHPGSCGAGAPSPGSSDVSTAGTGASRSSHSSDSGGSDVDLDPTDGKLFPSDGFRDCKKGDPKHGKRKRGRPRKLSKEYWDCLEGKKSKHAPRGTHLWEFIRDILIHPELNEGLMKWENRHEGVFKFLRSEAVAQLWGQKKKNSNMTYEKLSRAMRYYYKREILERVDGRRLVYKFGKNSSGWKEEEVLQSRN
Outline: as §1

[18] = molecular target: CRX (Homo sapiens, UniProt O43186 1-299); conditions: protein: recombinant; tags: N-terminal GST; dsDNA, one strand shown
Sequence of CRX (O43186 whole entry): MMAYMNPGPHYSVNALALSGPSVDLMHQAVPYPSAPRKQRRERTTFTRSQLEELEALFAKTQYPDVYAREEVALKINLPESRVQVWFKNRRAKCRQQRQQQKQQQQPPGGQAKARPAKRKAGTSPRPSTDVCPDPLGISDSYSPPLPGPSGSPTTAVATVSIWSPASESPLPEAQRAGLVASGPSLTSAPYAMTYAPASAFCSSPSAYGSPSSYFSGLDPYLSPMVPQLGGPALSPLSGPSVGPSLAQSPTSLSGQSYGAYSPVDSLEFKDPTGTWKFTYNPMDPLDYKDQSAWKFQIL
Outline: as §1

[19] = molecular target: ETV1 (Homo sapiens, UniProt P50549 1-477); conditions: protein: recombinant; tags: N-terminal GST; dsDNA, one strand shown
Sequence of ETV1 (P50549 whole entry): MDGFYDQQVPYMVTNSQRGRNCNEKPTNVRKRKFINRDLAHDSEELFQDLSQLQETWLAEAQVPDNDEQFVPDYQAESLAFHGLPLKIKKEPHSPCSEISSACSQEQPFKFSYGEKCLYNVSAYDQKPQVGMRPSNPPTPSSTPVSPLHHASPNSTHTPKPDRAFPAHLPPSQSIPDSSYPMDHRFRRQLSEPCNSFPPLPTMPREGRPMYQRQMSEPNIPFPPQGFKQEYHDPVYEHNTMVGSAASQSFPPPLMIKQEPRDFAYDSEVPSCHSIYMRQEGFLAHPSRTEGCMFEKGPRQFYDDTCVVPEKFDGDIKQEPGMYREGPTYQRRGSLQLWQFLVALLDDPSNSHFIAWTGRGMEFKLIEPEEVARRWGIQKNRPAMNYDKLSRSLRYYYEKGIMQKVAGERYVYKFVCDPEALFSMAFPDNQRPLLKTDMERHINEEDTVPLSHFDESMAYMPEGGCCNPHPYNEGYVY
Outline: as §1

Sequence: TCTTAC
- binding signal [1]: 1.29 fold enrichment (6-mer frequency, TF over GST control)
- binding signal [2]: 1.36 fold enrichment (6-mer frequency, TF over GST control)
- binding signal [3]: 1.33 fold enrichment (6-mer frequency, TF over GST control)
- binding signal [4]: 1.23 fold enrichment (6-mer frequency, TF over GST control)
- binding signal [5]: 1.32 fold enrichment (6-mer frequency, TF over GST control)
- binding signal [6]: 1.2 fold enrichment (6-mer frequency, TF over GST control)
- binding signal [7]: 1.26 fold enrichment (6-mer frequency, TF over GST control)
- binding signal [8]: 1.26 fold enrichment (6-mer frequency, TF over GST control)
- binding signal [9]: 1.3 fold enrichment (6-mer frequency, TF over GST control)
- binding signal [10]: 1.23 fold enrichment (6-mer frequency, TF over GST control)
- binding signal [11]: 1.28 fold enrichment (6-mer frequency, TF over GST control)
- binding signal [12]: 1.23 fold enrichment (6-mer frequency, TF over GST control)
- binding signal [13]: 1.29 fold enrichment (6-mer frequency, TF over GST control)
- binding signal [14]: 1.27 fold enrichment (6-mer frequency, TF over GST control)
- binding signal [15]: 1.34 fold enrichment (6-mer frequency, TF over GST control)
- binding signal [16]: 1.39 fold enrichment (6-mer frequency, TF over GST control)
- binding signal [17]: 1.13 fold enrichment (6-mer frequency, TF over GST control)
- binding signal [18]: 1.7 fold enrichment (6-mer frequency, TF over GST control)
- binding signal [19]: 1.32 fold enrichment (6-mer frequency, TF over GST control)
